In PubChem BioAssay:
“And” between values parts separate entries of the source, which are not always exact repeats. Equal values may be shown once. The source made the active and inactive calls.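 Rule for the calls, unless noted: active = inhibition at or above 50% relative to wild type and mutant plate controls; inactive = inhibition below 50%.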

Assays:
[1] = inhibitors of TNFa-induced NFkB p65 translocation, primary screen, imaging, HUVEC, MLSMR starter and 10KST1 sets (AID 438;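 active = inhibition above 20% together with a positive visual image hit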;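 note: compound added about 3h40 before a 20 min TNFalpha stimulation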;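 for inhibition: signal is the nuclear over cytoplasmic p65 intensity ratio per well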); conditions: HUVEC TNFa-induced p65 nuclear translocation; cell count: measured here: nuclei count (cytotoxicity indicator), at 2.08 µM; inhibition: at 2 µM, stronger effect = higher value, 0% TNFa-plus-vehicle, 100% no-TNFa wells
[2] = inhibitors of mutant huntingtin aggregation, primary screen, imaging, exon1htt(103Q)mCFP cells, high-content imaging (AID 483;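 active = visual image review flags a hit and inhibition of aggregation exceeds 20%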;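 note: compound exposure lasted 3 days before fixation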;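 for nuclei count: percent of the per-plate median nuclei count of sample wells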); conditions: exon1htt(103Q)mCFP cell line, aggregate imaging, at 2 µM; inhibition of aggregation: stronger effect = higher value; nuclei count: measured here: cell count, toxicity
[3] = inhibitors of E-selectin induction by TNFa, primary screen, imaging, HUVEC, immunofluorescence, MLSMR starter and 10KST1 sets (AID 487;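 active = visually confirmed hit in the image check and inhibition above 20%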;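 for inhibition: signal is fraction of cell area covered by stained E-selectin grains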;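 for nuclei count: 100% = median nuclei count of all wells on the same plate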); conditions: HUVEC TNFalpha-induced E-selectin immunofluorescence imaging, at 2 µM; inhibition: stronger effect = higher value; nuclei count: measured here: cell number, toxicity
[4] = DUSP6 inhibitors restoring Erk phosphorylation by chemical complementation, primary imaging in DUSP6-transfected HeLa (AID 609;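 active = compounds giving at least 50% inhibition in the cell-based MKP-3 phosphatase rescue imaging test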;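 for inhibition: phospho-Erk level distribution per well compared with pooled transfected vehicle control wells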); conditions: HeLa MKP-3 transfected, phospho-Erk imaging KS statistic, at 10 µM, cells stimulated with TPA for 15 min
[5] = target: Dual specificity protein phosphatase 6 (Homo sapiens) (UniProt Q16828); assay: as above; conditions: HeLa MKP-3 transfected, phospho-Erk imaging KS statistic; at 10 µM; stronger effect = higher value; cells stimulated with TPA for 15 min
Chain of Dual specificity protein phosphatase 6 (Homo sapiens) (Q16828 whole entry, looked up): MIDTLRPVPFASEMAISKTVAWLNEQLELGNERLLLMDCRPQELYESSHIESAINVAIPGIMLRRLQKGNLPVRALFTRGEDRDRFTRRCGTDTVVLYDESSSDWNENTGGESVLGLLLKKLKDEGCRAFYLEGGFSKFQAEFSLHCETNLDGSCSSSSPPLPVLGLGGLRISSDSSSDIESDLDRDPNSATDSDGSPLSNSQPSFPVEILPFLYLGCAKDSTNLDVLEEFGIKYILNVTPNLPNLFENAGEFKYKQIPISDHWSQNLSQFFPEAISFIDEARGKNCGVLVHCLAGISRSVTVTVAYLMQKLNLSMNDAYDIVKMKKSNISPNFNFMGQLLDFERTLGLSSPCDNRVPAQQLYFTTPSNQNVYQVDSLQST

[6] = target: Voltage-gated potassium channel subunit beta-2 (Rattus norvegicus) (UniProt P62483); assay: KvBeta enzyme negative modulators, primary screen, biochemical, NADPH fluorescence (AID 622;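 active = fluorescence slope higher than the sample average by over 3 SD, cut at about -0.22 in these data, passing the limit was not always enough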;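 note: slope of raw intensity against log time taken from 70 to 1610 s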); conditions: recombinant KvBeta, 4-cyanobenzaldehyde reduction, at 10 µM, stronger effect = higher value
Chain of Voltage-gated potassium channel subunit beta-2 (Rattus norvegicus) (P62483 whole entry, looked up): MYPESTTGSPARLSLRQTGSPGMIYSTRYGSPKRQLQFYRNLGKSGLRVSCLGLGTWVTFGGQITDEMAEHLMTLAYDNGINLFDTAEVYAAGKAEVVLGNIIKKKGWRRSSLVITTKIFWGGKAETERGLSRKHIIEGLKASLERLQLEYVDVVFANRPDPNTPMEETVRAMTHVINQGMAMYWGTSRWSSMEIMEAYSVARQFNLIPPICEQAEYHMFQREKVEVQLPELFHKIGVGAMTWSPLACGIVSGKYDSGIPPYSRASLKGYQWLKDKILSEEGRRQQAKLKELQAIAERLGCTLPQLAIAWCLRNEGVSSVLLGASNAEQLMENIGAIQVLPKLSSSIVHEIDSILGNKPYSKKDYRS

[7] = target: Voltage-gated potassium channel subunit beta-2 (Rattus norvegicus) (UniProt P62483); assay: KvBeta positive modulators, primary screen, biochemical, NADPH fluorescence (AID 623;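 active = NADPH fluorescence slope more negative than the mean of all samples by about 3 SD, 99.7% confidence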;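 note: fluorescence intensity change per second fitted from 20 to 320 s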); conditions: Recombinant KvBeta, NADPH fluorescence decrease slope, 10 min; at 10 µM; stronger effect = lower value
[8] = target: Alpha-2C adrenergic receptor (Homo sapiens) (UniProt P18825); assay: modulators of alpha2C/GIRK thallium flux, primary screen, cell-based, HEK293 alpha2C/GIRK1/2 (AID 624;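 active = fluorescence slope after compound addition differing from the mean of all screened samples at 99.7% confidence, in either direction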;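 note: slope of fluorescence ratio to pre-addition baseline per second over 15 to 24 s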); conditions: thallium flux BTC fluorescence, at 10 µM, actives lie on both sides
Chain of Alpha-2C adrenergic receptor (Homo sapiens) (P18825 whole entry, looked up): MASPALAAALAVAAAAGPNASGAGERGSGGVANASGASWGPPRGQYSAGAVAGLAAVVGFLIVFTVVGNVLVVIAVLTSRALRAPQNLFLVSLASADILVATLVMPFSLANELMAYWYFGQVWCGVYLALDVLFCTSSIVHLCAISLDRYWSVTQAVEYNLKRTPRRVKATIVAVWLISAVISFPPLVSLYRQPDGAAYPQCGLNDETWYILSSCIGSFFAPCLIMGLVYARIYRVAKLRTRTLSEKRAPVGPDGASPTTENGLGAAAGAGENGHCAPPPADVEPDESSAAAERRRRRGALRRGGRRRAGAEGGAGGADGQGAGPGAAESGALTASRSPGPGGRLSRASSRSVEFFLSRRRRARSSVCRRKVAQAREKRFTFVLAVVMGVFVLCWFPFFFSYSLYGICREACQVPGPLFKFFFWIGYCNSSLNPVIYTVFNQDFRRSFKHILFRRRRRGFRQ

[9] = inhibitors of larval lipid processing in zebrafish, primary screen, whole organism, PED6 fluorescence, gall bladder and intestine (AID 686;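 active = a full or partial loss of lipid-probe fluorescence in the fish gall bladder, intestine or both, judged by eye; inactive = no fluorescence loss, or compound toxic to the fish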;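 note: larvae 5 to 7 days old with five fish per well; signal comes from phospholipase A2 cleavage of quenched PED6 carried via bile; overnight exposure to compound and PED6 before scoring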); conditions: Zebrafish larvae PED6 lipid processing, fluorescence scoring; screened at 20 µM (by protocol)
[10] = inhibitors of Chlamydomonas gravitaxis, primary screen, whole organism, Chlamydomonas reinhardtii, WT vs cilia-less mutant, absorbance, 96-well (AID 463189); conditions: OD600 absorbance, 2 days, at 10 µM, stronger effect = higher value;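 note: 0% = wild type cc124 cells in DMSO and 100% = ciliumless bld1 mutant cells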
[11] = inhibitors of Sendai virus-induced IRF3 signaling, primary screen, TLR/RLR signaling modifier project, cell-based, Sendai virus stimulus, luciferase, 10K MLSCN set (AID 602276;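 active = inhibition at or above 50% at 10 µM; inactive = inhibition below 50%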;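 note: firefly luciferase from ISG56 promoter only with Renilla not read in this screen; 0% = Sendai virus plus DMSO and 100% = medium plus DMSO without virus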); conditions: HEK293 RL24 IRF3 luciferase reporter, at 10 µM, stronger effect = higher value
[12] = inhibitors of poly I:C-induced TLR3 signaling, primary screen, cell-based, poly I:C stimulus, luciferase, 10K MLSCN set (AID 602277;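 active = inhibition of the reporter signal at or above 50%; inactive = inhibition below 50%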); conditions: HEK293-TLR3 RL24 IRF3 luciferase reporter, at 10 µM, stronger effect = higher value
[13] = measured here: cell density z-score
[14] = measured here: nuclear c-Myc green intensity z-score
[15] = measured here: nuclear pErk red intensity z-score, stronger effect = higher value

SMILES	cell count [1]	inhibition [1]	inhibition of aggregation [2]	nuclei count [2]	inhibition [3]	nuclei count [3]	z-score [4, 13]	z-score [4, 14]	z-score [4, 15]	inhibition [5]	fluorescence slope [6]	NADPH fluorescence slope [7]	slope [8]	outcome [9]	inhibition [10]	inhibition [11]	inhibition [12]
COc1ccc(OC)c(C2=Nn3c(nnc3C3CCCCC3)SC2)c1	580	-3.9% (inactive)	18.9% (inactive)	77.4%	-38.3% (inactive)	118%	-0.0238	2.3	-0.394	2.92% (inactive)	-0.431 (inactive)	-0.000148 (inactive)	0.00512 (inactive)	inactive	25.7% (inactive)	5.58% (inactive)	19.6% (inactive)
CN(C)CCN(Cc1ccccc1)c1ccccn1	526	-10.5% (inactive)	18.7% (inactive)	98.3%	-31.1% (inactive)	109%	-0.393	0.385	-0.67	9.37% (inactive)	-0.432 (inactive)	-8.6e-05 (inactive)	0.00588 (inactive)	inactive	49.5% (inactive)	11.1% (inactive)	33.9% (inactive)
Cc1cc(C)n(-c2nnc(C)n2/N=C/c2ccco2)n1	609	-8.3% (inactive)	-21.9% (inactive)	106%	-232% (inactive)	159%	1.68	-0.585	0.108	20.2% (inactive)	-0.501 (inactive)	-5.1e-05 (inactive)	0.00494 (inactive)	inactive	17.4% (inactive)	17.4% (inactive)	24% (inactive)
COc1ccccc1-n1c(=O)c2c3c(sc2n2c(SC(C)C)nnc12)CCC3	643	-11.3% (inactive)	31.3% (active)	93.7%	-68% (inactive)	145%	1.45	-1.07	1.13	-11% (inactive)	-0.248 (inactive)	1.3e-05 (inactive)	0.005 (inactive)	inactive	34.4% (inactive)	0.779% (inactive)	20.4% (inactive)
CN(C)CCOC(=O)C(c1ccccc1)C1(O)CCCC1 (configuration not stated)	635	-7.2% (inactive)	-8.5% (inactive)	102%	-51% (inactive)	110%	0.315	0.351	1.54	-6.41% (inactive)	-0.432 (inactive)	-7.3e-05 (inactive)	0.00471 (inactive)	inactive	13.5% (inactive)	15.3% (inactive)	45.7% (inactive)
O=C(COc1ccccc1)Nc1ccc(-c2nnc(-c3ccco3)o2)cc1	458	-4.3% (inactive)	7.5% (inactive)	101%	-252% (inactive)	102%	-2.58	1.43	-0.658	3.97% (inactive)	-0.499 (inactive)	-2.1e-05 (inactive)	0.00796 (inactive)	inactive	-15.4% (inactive)	-55.4% (inactive)	-103% (inactive)
COc1ccc2nc(S(=O)Cc3ncc(C)c(OC)c3C)[nH]c2c1 (configuration not stated)	542	1.6% (inactive)	2.2% (inactive)	97.5%	-24.2% (inactive)	108%	0.164	1.22	-0.909	25.7% (inactive)	-0.449 (inactive)	-7.2e-06 (inactive)	0.00367 (inactive)	inactive	27% (inactive)	-9.53% (inactive)	-10.5% (inactive)
Nc1ccc2[nH]ncc2c1	684	7.9% (inactive)	-14.5% (inactive)	106%	-64.7% (inactive)	141%	0.816	1.08	-0.122	27.9% (inactive)	-0.496 (inactive)	-6.9e-05 (inactive)	0.00441 (inactive)	inactive	-11% (inactive)	11.4% (inactive)	31.1% (inactive)
CC(=O)NS(=O)(=O)c1ccc(N)cc1	651	7.7% (inactive)	12.5% (inactive)	97.6%	-106% (inactive)	120%	-1.23	1.33	-0.291	14.6% (inactive)	-0.508 (inactive)	-4.5e-05 (inactive)	0.00641 (inactive)	inactive	46.5% (inactive)	11.7% (inactive)	26.8% (inactive)
CC(=O)OCC(=O)[C@@]12OC(C)(C)O[C@@H]1C[C@H]1[C@@H]3C[C@H](F)C4=CC(=O)C=C[C@]4(C)[C@@]3(F)[C@@H](O)C[C@@]12C	518	-0.9% (inactive)	2% (inactive)	53.2%	-73.2% (inactive)	104%	-0.49	-0.238	-0.0296	-2.46% (inactive)	-0.449 (inactive)	-7.8e-05 (inactive)	0.00478 (inactive)	inactive	-12.6% (inactive)	5.9% (inactive)	40.3% (inactive)
CCCC(=O)O[C@]1(C(=O)CCl)[C@@H](C)C[C@H]2[C@@H]3CCC4=CC(=O)C=C[C@]4(C)[C@@]3(F)C(=O)C[C@@]21C	614	-3.2% (inactive)	-2.9% (inactive)	63.4%	-61.7% (inactive)	120%	0.0825	0.587	-0.866	19.2% (inactive)	-0.535 (inactive)	-7e-05 (inactive)	0.00401 (inactive)	inactive	47.7% (inactive)	-12.4% (inactive)	-5.01% (inactive)
O=C(NCc1ccco1)c1cnn2c(C(F)(F)F)cc(-c3ccco3)nc12	480	-4.4% (inactive)	-12.5% (inactive)	95.1%	-34.8% (inactive)	118%	-0.634	0.493	-1.31	11.3% (inactive)	-0.421 (inactive)	-6.2e-05 (inactive)	0.00539 (inactive)	inactive	-15.7% (inactive)	16% (inactive)	24.8% (inactive)
CCOC(=O)c1c(C)n(C)c2ccc(O)c(S(=O)(=O)c3ccccc3)c12	278	-3.6% (inactive)	-0.2% (inactive)	103%	-19.6% (inactive)	109%	-0.746	0.777	1.13	-8.76% (inactive)	-0.458 (inactive)	-0.000154 (inactive)	0.00656 (inactive)	inactive	-15.5% (inactive)	21.8% (inactive)	27% (inactive)
CC(=O)NCCCCCCNC(C)=O	515	-2% (inactive)	-11.6% (inactive)	101%	5.3% (inactive)	114%	-1.8	0.662	0.679	10.2% (inactive)	-0.45 (inactive)	-5.8e-05 (inactive)	0.00491 (inactive)	inactive	20.9% (inactive)	9.84% (inactive)	44.8% (inactive)
CCSC(SCC)[C@H](O)[C@@H](O)[C@H](O)[C@H](O)CO	619	-2.2% (inactive)	-0.2% (inactive)	107%	-75.4% (inactive)	116%	-0.857	-0.361	-0.437	-4.44% (inactive)	-0.451 (inactive)	1.5e-05 (inactive)	0.00559 (inactive)	inactive	-8.68% (inactive)	10.6% (inactive)	28.3% (inactive)
O=C(O)c1cc2cc(F)ccc2[nH]1	552	-0.9% (inactive)	-5.1% (inactive)	95.6%	-14.2% (inactive)	107%	2.14	-1.93	-0.0855	-5.24% (inactive)	-0.457 (inactive)	-3.2e-05 (inactive)	0.00488 (inactive)	inactive	-3.42% (inactive) and -23.2% (inactive)	12.4% (inactive)	46.1% (inactive)
NS(=O)(=O)c1cc2c(cc1Cl)NC(C1C[C@H]3C=C[C@@H]1C3)NS2(=O)=O (some centres not stated)	536	-8.9% (inactive)	-11.7% (inactive)	102%	6.1% (inactive)	120%	0.229	0.164	0.0197	-6.41% (inactive)	-0.525 (inactive)	-1.3e-05 (inactive)	0.00377 (inactive)	inactive	20.5% (inactive)	-6.01% (inactive)	-8.05% (inactive)
C[C@]12CCC(=O)C=C1CC[C@@H]1[C@@H]2C(=O)C[C@@]2(C)[C@H]1CC[C@]2(O)C(=O)CO	603	-6% (inactive)	21.4% (inactive)	102%	-119% (inactive)	120%	-0.503	-1.16	1.19	-4.44% (inactive)	-0.503 (inactive)	-3.1e-05 (inactive)	0.00463 (inactive)	inactive	-0.81% (inactive) and 2.73% (inactive)	10.2% (inactive)	21.1% (inactive)
CN(C)c1ccc(C=NCC2(O)CCOC(C)(C)C2)cc1 (configuration not stated)	470	-13.2% (inactive)	-13.7% (inactive)	108%	-145% (inactive)	144%	-1.86	-0.94	0.52	17.5% (inactive)	-0.423 (inactive)	-0.000132 (inactive)	0.00493 (inactive)	inactive	7.69% (inactive)	13% (inactive)	13.9% (inactive)
CC(C)COc1nc2ccccc2nc1C(C#N)C(=O)NC1CCCCC1 (configuration not stated)	342	-6.5% (inactive)	11.7% (inactive)	98.8%	-27.9% (inactive)	133%	0.00555	0.614	0.00363	-5.26% (inactive)	-0.423 (inactive)	-0.00013 (inactive)	0.00573 (inactive)	inactive	9.16% (inactive)	13.4% (inactive)	8.92% (inactive)
OC(CCN1CCCC1)(c1ccccc1)C1CCCCC1 (configuration not stated)	573	6.7% (inactive)	-8.9% (inactive)	114%	-40.8% (inactive)	106%	1.31	-0.388	-1.18	19.2% (inactive)	-0.528 (inactive)	-6.1e-05 (inactive)	0.00512 (inactive)	inactive	37.7% (inactive)	0.492% (inactive)	-2.26% (inactive)
